Texas Red fluor: qHTS Assay for Spectroscopic Profiling in Texas Red Spectral Region; Compound fluorescence, Texas Red channel, 547/618 nm; active compounds read high; max dye-equivalent concentration, M; 0.06% of 59,000 active; AID 587, 2007; in the data active = max dye-equivalent concentration above about 10 nM; inconclusive = between about 1.1 nM and that limit
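qHTS profiling of intrinsic compound fluorescence; 100 mM Tris pH 8.0; 15 min RT; ex 547 / em 618 nm; response expressed as Texas Red dye-equivalent concentration from six-point plate standard.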
A647 fluor: qHTS Assay for Spectroscopic Profiling in A647 Spectral Region; 59,000 tested, under 10 active; Compound fluorescence, A647 channel (570/671 nm), Tris buffer; max dye-equivalent concentration, M
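Compounds pinned into 100 mM Tris pH 8.0, 15 min at room temperature, then read with 570 nm excitation/671 nm emission filters. Fluorescence normalized to an on-plate six-point Alexa 647 standard curve, giving dye-equivalent concentration per compound concentration.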
Rhodamine autofl: qHTS Assay for Spectroscopic Profiling in Rhodamine Spectral Region | Rhodamine-region fluorescence, 547/598 nm, Tris buffer; active compounds read high | max dye-equivalent concentration, M | AID 594, 2007 | 0.05% of 59,000 active; in the data active = max dye-equivalent concentration above about 11 nM; inconclusive = between about 1.1 nM and that limit
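qHTS spectral profiling of compounds without any target or enzyme present, in pH 8.0 Tris buffer; plates were read after a 15-minute room-temperature incubation using the rhodamine-region filter set.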
Fluorescein fluor: qHTS Assay for Spectroscopic Profiling in Fluorescein Spectral Region. Compound autofluorescence, 480/540 nm, fluorescein-equivalent; active compounds read high. max fluorescein-equivalent concentration, M. 0.91% of 59,000 active; in the data active = max fluorescein-equivalent concentration above about 10 nM; inconclusive = between about 1.1 nM and that limit
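Compounds (23 nL) in 100 mM Tris pH 8.0, 15 min at room temperature, then fluorescence read at 480 nm excitation/540 nm emission. Signal converted to fluorescein-equivalent concentration from an on-plate fluorescein standard curve.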
A488 autofl: qHTS Assay for Spectroscopic Profiling in A488 Spectral Region; compound autofluorescence, A488 spectral region, dye equivalency; Compound Type: qHTS ECL - MLSMR; max dye equivalency, M; 0.1% of 59,000 active; AID 591, 2007
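Autofluorescence read at ex 480/em 540 nm after 15 min RT in 100 mM Tris pH 8.0; compound signal normalized to A488 standard series on each plate, reported as dye-equivalent concentration at each test concentration.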
Resorufin autofl: qHTS Assay for Spectroscopic Profiling in Resorufin Spectral Region. Compound fluorescence, resorufin region 547/598 nm, buffer; active compounds read high. max dye-equivalent concentration, M. 0.04% of 59,000 active. AID 588, 2007
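Compounds in 100 mM Tris, pH 8.0, incubated 15 min at room temperature, then fluorescence read at 547 nm excitation/598 nm emission. Signal converted to dye-equivalent concentration via an on-plate six-point resorufin standard curve, per compound concentration.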
Of the large screens only hits and unclear results are named; the others gave an inactive call; ! = repeats disagree. Compounds with a hit are over-represented: about 0.96% of the library has one in this group of screens. Unless noted, the rule behind the calls is not given here.

COC(=O)c1ccc2c(c1)NC(=O)C(N1CCCC1)S2 (stereo not given)	Fluorescein fluor inconclusive
O=C(c1ccco1)N1CCN(c2nc3ccccc3n3nnnc23)CC1	Texas Red fluor inconclusive, Fluorescein fluor 1.02e-08M
CCCCN(CCCC)c1nc2ccccc2nc1C(C#N)C(=O)NCCCOC (stereo not given)	Fluorescein fluor 5.7e-08M, A488 autofl inconclusive
CCOC(=O)c1cc2c(=O)n3ccccc3nc2n(Cc2ccccc2)c1=N	Fluorescein fluor 1.6e-07M, A488 autofl inconclusive
N#CC1=C(N)SC(N)=C(C#N)C1c1c(Cl)cccc1Cl	none
CN1CCC(OC(=O)COc2ccc(C(C)(C)C)cc2)CC1	Fluorescein fluor 2.99e-08M, A488 autofl inconclusive
Nc1c(C(=O)Nc2ccccc2)sc2nc(-c3ccco3)ccc12	Texas Red fluor inconclusive, Fluorescein fluor 1.6e-08M
N#CCCn1c(=O)c(-c2cccs2)nc2cnc(N3CCOCC3)nc21	Fluorescein fluor 1.3e-08M
Cc1ccc(Cn2c(=N)c(C(=O)NCc3ccco3)cc3c(=O)n4ccccc4nc32)cc1	Fluorescein fluor inconclusive
COc1ccc2nc(N3CCC(C)CC3)c(C#N)cc2c1	Fluorescein fluor inconclusive
CN1CC=C2C(C#N)=C(N)C(C#N)(C#N)C(Cc3ccccc3)C2C1 (stereo not given)	Texas Red fluor inconclusive, Fluorescein fluor 3.7e-08M, A488 autofl inconclusive
CCOc1ccc(C2C=C(c3ccc(C)cc3)Nc3nnnn32)cc1 (stereo not given)	Fluorescein fluor inconclusive
Cc1cc(-c2ccco2)c(C#N)c2nc3ccccc3n12	Fluorescein fluor 1.58e-07M, A488 autofl inconclusive
COc1cc(/C=C(\C#N)C(=O)c2ccc(O)c(O)c2)cc(I)c1O	Fluorescein fluor 1.32e-08M
Cn1cc(C2=C(c3ccc(Cl)cc3Cl)C(=O)NC2=O)c2ccccc21	Rhodamine autofl inconclusive, Fluorescein fluor 5e-07M, A488 autofl 2.7e-08M, Resorufin autofl inconclusive
CCN(CC)c1nc2ccccc2nc1C(C#N)C(=O)NCCc1ccccc1 (stereo not given)	Texas Red fluor inconclusive, Fluorescein fluor 1.1e-07M, A488 autofl inconclusive
COC(=O)C1=CO[C@@H](C)[C@H]2CN3CCc4c([nH]c5ccccc45)[C@@H]3C[C@H]12	Fluorescein fluor 1e-08M!
C[C@@]12CCC(=O)C=C1CC[C@@H]1[C@@H]2[C@H](O)C[C@]2(C)[C@@H]1CC[C@]2(O)C(=O)COC(=O)CCC(=O)O	Fluorescein fluor inconclusive
Cn1c(=O)[nH]c(=O)c2c1nc(NCc1ccccc1)n2CC(O)c1ccccc1 (stereo not given)	Fluorescein fluor 3.56e-08M, A488 autofl inconclusive
CCCCNc1c(CN)cnc2cc(Cl)ccc12	Fluorescein fluor inconclusive
N#CC(C(=O)NCCc1ccccc1)c1nc2ccccc2nc1N1CCOCC1 (stereo not given)	Fluorescein fluor inconclusive
N#CC(C(=O)NCc1ccccc1)c1nc2ccccc2nc1N1CCCC1 (stereo not given)	Fluorescein fluor 3.9e-07M, A488 autofl 2.2e-08M
COc1ccccc1NC(=O)c1cc2ccccc2o/c1=N\O	Fluorescein fluor inconclusive
CC1(C)c2ccccc2N2CC(=O)NC21/C=C/c1ccco1 (stereo not given)	Fluorescein fluor inconclusive
CC1=CC(C#N)(C#N)C(C#N)(C#N)C(c2ccccc2)N1 (stereo not given)	Texas Red fluor 3.35e-08M, Rhodamine autofl 2.76e-08M, Fluorescein fluor 9.24e-08M, A488 autofl inconclusive, Resorufin autofl 2.03e-08M
CCOc1ccc(C2C(C#N)=C(N)SC(N)=C2C#N)cc1OCC	Fluorescein fluor 1.43e-08M
COCCn1c(=O)c(-c2ccc(OC)cc2)nc2cnc(Nc3ccccc3)nc21	Fluorescein fluor 2.38e-08M
CC1(C)[C@@H](O)CC[C@@]2(C)[C@H]1CC[C@]1(C)[C@H]2C(=O)C=C2[C@@H]3C[C@@](C)(C(=O)O)CC[C@]3(C)CC[C@@]21C	Fluorescein fluor inconclusive
Cn1c(CN2CCOCC2)c(C#N)c2ccccc21	Fluorescein fluor inconclusive
CCOC(=O)CCSc1nc(C)cc(C(F)(F)F)c1C#N	Fluorescein fluor 1.5e-08M
CCOC(=O)N1CCN(C2=Nc3cccc4cccc2c34)CC1	Fluorescein fluor 4.8e-08M, A488 autofl inconclusive
COC(=O)[C@](C)(N)Cc1ccc(O)cc1	Fluorescein fluor inconclusive
CC(C)n1c(=NC(=O)c2ccco2)c(C#N)cc2c(=O)n3ccccc3cc21	Texas Red fluor inconclusive, Fluorescein fluor 1.1e-08M
CC[C@@]12CCCN3CCc4c(n(c5ccccc45)C(=O)C1)[C@H]32	Fluorescein fluor 1.2e-08M!
CCOC(=O)N1CCN(c2ccc(Cl)c(Cl)c2)CC1	none
CCOC(=O)C1=C(C)OC(N)=C(C#N)C1c1cc(OC)c2c(c1)OCO2 (stereo not given)	Fluorescein fluor inconclusive
O=C1C[C@H]2OCC=C3CN4CC[C@@]5(C(=O)O)[C@H](N1)[C@H]2[C@H]3C[C@H]45	none
N[C@H](Cc1ccc(F)cc1)C(=O)O	Fluorescein fluor inconclusive
COC(=O)[C@H]1[C@@H]2C[C@H]3c4[nH]c5ccccc5c4CCN3C[C@@H]2CC[C@@H]1O	none
C[C@@H](Cc1ccccc1)Nc1ncnc2c1ncn2[C@@H]1O[C@@H](CO)[C@H](O)[C@@H]1O	Fluorescein fluor inconclusive
CC(C)OCCCn1c(=NC(=O)c2ccncc2)c(C#N)cc2c(=O)n3ccccc3nc21	Fluorescein fluor 1.9e-08M
O=S(=O)(CCn1cccc1)CCn1cccc1	Fluorescein fluor 1e-08M
C=C(CO)[C@H]1Cc2c(ccc3c(=O)c4c(oc23)COc2cc(OC)c(OC)cc2-4)O1	Fluorescein fluor inconclusive
CC(C)C[C@H](NC(=O)[C@@H](NC(=O)N[C@@H](Cc1ccccc1)C(=O)O)[C@H]1CCN=C(N)N1)C(=O)N[C@H](C=O)Cc1ccccc1	Fluorescein fluor inconclusive
COc1nccc(Nc2ccccc2)c1C#N	Texas Red fluor inconclusive, Fluorescein fluor inconclusive
COCCn1c(=O)c(-c2ccc(OC)cc2)nc2cnc(Nc3cccc(OC)c3)nc21	Fluorescein fluor 1e-08M
CC(=O)C1(C)OC(N)=C(C#N)C(c2ccccc2)C1(C#N)C#N (stereo not given)	Fluorescein fluor 1.1e-08M
Cc1c(Nc2nc3ccccc3nc2NS(=O)(=O)c2ccccc2)c(=O)n(-c2ccccc2)n1C	none
CCOC(=O)c1n[nH]c2ccccc12	Fluorescein fluor inconclusive
C[C@@]12C(=O)OC(=O)[C@@]1(C)[C@H]1CC[C@@H]2O1	Texas Red fluor inconclusive, Fluorescein fluor inconclusive
C[C@@]12C=CC(=O)C=C1CC[C@@H]1C2=CC[C@]2(C)[C@@H]1CC[C@H]2C(=O)CN1CCN(c2cc(N3CCCC3)nc(N3CCCC3)n2)CC1	Fluorescein fluor inconclusive
O=c1c(O)c(-c2cccs2)oc2ccccc12	Texas Red fluor inconclusive, Fluorescein fluor 3.22e-08M, A488 autofl inconclusive
O=C(O)c1ccc2c(c1C(=O)O)C(=O)OC2(c1ccc(O)cc1)c1ccc(O)cc1	none
Clc1nc(NCCc2ccccc2)c2ncn(-c3ccccc3)c2n1	none
O=S(=O)(NCCNC/C=C\c1ccc(Br)cc1)c1cccc2cnccc12	Fluorescein fluor inconclusive
CC[C@H](C)[C@@H]1O[C@]2(CC[C@@H]1C)C[C@H]1C[C@H](CC=C(C)[C@@H](O[C@H]3C[C@H](OC)[C@H](O[C@H]4C[C@H](OC)[C@H](O)[C@H](C)O4)[C@H](C)O3)[C@@H](C)C=CC=C3CO[C@@H]4[C@@H](O)C(C)=C[C@H](C(=O)O1)[C@@]34O)O2	none

High-throughput results deposited in PubChem BioAssay by National Center for Advancing Translational Sciences (NCATS).
